# Data taken from the supplement of paper PMC8728848.
# This is one part of a sample in which the strongest signals are shown more often than they occur.
# B1: PX14375A-pdi-503-28-503 (Parabacteroides distasonis) (protein)
# chain: PLGSPEAGDISEERQAFLRLTAVYSVMKDFRYTWSMQCFGDVLSNDATYSGSSNDAQTFTLLENYQYQADHTEILNKYRYSYQCINKANLFIRDMEMADDALFSKYDKEQMIGEAKFIRAYTYFELVKTFGGVPCYTGVLDLDHERLGRASVEEIYSVIEQDLNDAVSVLPKKSEVANYESSYAGRITKGAAIAMQTRIYLYEKKYDEVKKAFEKFQNECGGEYSLVAPEDYTWQFSLDGEHCSSSILEVNMYNSSTQSSYNVNNGNRHVLMSMPRNMTIGFGCAQPTQALADAYDAEGDVIRKKTTLLSTEEAIEIETAAKGDVAPVTDDRTGWYNRKLYLAPGQREENRGNNQPTNLRLIRLAEVYLNYAEACYFSGDIANAQKYLNEVRSHVNLAPKNHTGSQLFEDIMNERHLEFGMEGFRFFDVVRVGWGEKVFNGTKKAEFGAKTPFSAGAEVLPIPQTEIDISDGLITN
# Columns and labels:
# Assay in all cases: glycan array binding signal (z-score within array); higher = stronger binding
# Conditions in all cases: glycan notation: IUPAC condensed, linker removed
# [1] = target: Fuc(a1-2)Gal(b1-3)GalNAc(a1-3)[Fuc(a1-2)]Gal(b1-4)GlcNAc
# Procedure, shortened: (§1)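 The binding signal is a Z-score computed within each array. Data were drawn from 3228 arrays in the Consortium for Functional Glycomics database, restricted to those with a known protein sequence. Scores were averaged over arrays of the same protein sequence at different concentrations or buffers, and over linkers, and negative values can be taken as non-binding.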
# [2] = target: Fuc(a1-2)Gal(b1-3)[Fuc(a1-4)]GlcNAc(b1-2)Man(a1-3)[Fuc(a1-2)Gal(b1-3)[Fuc(a1-4)]GlcNAc(b1-2)Man(a1-3)]Man(b1-4)GlcNAc(b1-4)GlcNAc
# Procedure, shortened: as §1
# [3] = target: Fuc(a1-2)Gal(b1-4)GlcNAc(b1-2)[Fuc(a1-2)Gal(b1-4)GlcNAc(b1-4)]Man(a1-3)[Fuc(a1-2)Gal(b1-4)GlcNAc(b1-2)Man(a1-6)]Man(b1-4)GlcNAc(b1-4)GlcNAc
# Procedure, shortened: as §1
# [4] = target: Fuc(a1-2)Gal(b1-4)GlcNAc(b1-6)GalNAc
# Procedure, shortened: as §1
# [5] = target: Fuc(a1-2)Gal(b1-4)[Fuc(a1-3)]GlcNAc(b1-2)Man(a1-3)[Fuc(a1-2)Gal(b1-4)[Fuc(a1-3)]GlcNAc(b1-2)Man(a1-6)]Man(b1-4)GlcNAc(b1-4)[Fuc(a1-6)]GlcNAc
# Procedure, shortened: as §1
# [6] = target: Fuc(a1-2)Gal(b1-4)[Fuc(a1-3)]GlcNAc(b1-3)GalNAc
# Procedure, shortened: as §1
# [7] = target: Fuc(a1-2)Gal3S(b1-4)GlcNAc
# Procedure, shortened: as §1
# Fuc(a1-2)[Gal(a1-3)]Gal = target: Fuc(a1-2)[Gal(a1-3)]Gal
# Procedure, shortened: as §1
# [8] = target: Fuc(a1-2)[Gal(a1-3)]Gal(b1-3)GlcNAc(b1-2)Man(a1-3)[Fuc(a1-2)[Gal(a1-3)]Gal(b1-3)GlcNAc(b1-2)Man(a1-6)]Man(b1-4)GlcNAc(b1-4)[Fuc(a1-6)]GlcNAc
# Procedure, shortened: as §1
# [9] = target: Fuc(a1-2)[Gal(a1-3)]Gal(b1-4)GlcNAc(b1-2)Man(a1-3)[Fuc(a1-2)[Gal(a1-3)]Gal(b1-4)GlcNAc(b1-2)Man(a1-6)]Man(b1-4)GlcNAc(b1-4)GlcNAc
# Procedure, shortened: as §1
# [10] = target: Fuc(a1-2)[GalNAc(a1-3)]Gal(b1-3)GlcNAc(b1-2)Man(a1-3)[Fuc(a1-2)[GalNAc(a1-3)]Gal(b1-3)GlcNAc(b1-2)Man(a1-6)]Man(b1-4)GlcNAc(b1-4)[Fuc(a1-6)]GlcNAc
# Procedure, shortened: as §1
# [11] = target: Fuc(a1-2)[GalNAc(a1-4)]Gal(b1-4)GlcNAc
# Procedure, shortened: as §1
# Fuc(a1-3)GlcNAc = target: Fuc(a1-3)GlcNAc
# Procedure, shortened: as §1
# [12] = target: Fuc(a1-3)[Gal(b1-4)]GlcNAc(b1-6)GalNAc
# Procedure, shortened: as §1
# [13] = target: Fuc(a1-3)[Gal(b1-4)]GlcNAc6S
# Procedure, shortened: as §1
# [14] = target: Fuc(a1-3)[GalNAc(b1-4)]GlcNAc6S
# Procedure, shortened: as §1
# Gal(a1-3)Gal(b1-4)Glc = target: Gal(a1-3)Gal(b1-4)Glc
# Procedure, shortened: as §1
# [15] = target: Gal(a1-3)[Gal(a1-4)]Gal(b1-4)GlcNAc
# Procedure, shortened: as §1
# Gal(b1-3)GlcNAc(b1-2)Man = target: Gal(b1-3)GlcNAc(b1-2)Man
# Procedure, shortened: as §1
# [16] = target: Gal(b1-3)GlcNAc(b1-3)Gal(b1-4)Glc
# Procedure, shortened: as §1
# Gal(b1-4)Glc = target: Gal(b1-4)Glc
# Procedure, shortened: as §1
# [17] = target: Gal(b1-4)GlcNAc(b1-3)Gal(b1-4)GlcNAc(b1-2)Man(a1-3)[Gal(b1-4)GlcNAc(b1-3)Gal(b1-4)GlcNAc(b1-2)Man(a1-6)]Man(b1-4)GlcNAc(b1-4)GlcNAc
# Procedure, shortened: as §1
# [18] = target: Gal(b1-4)GlcNAc(b1-3)Gal(b1-4)GlcNAc(b1-3)Gal(b1-4)GlcNAc(b1-2)Man(a1-3)[Gal(b1-4)GlcNAc(b1-3)Gal(b1-4)GlcNAc(b1-3)Gal(b1-4)GlcNAc(b1-2)Man(a1-6)]Man(b1-4)GlcNAc(b1-4)GlcNAc
# Procedure, shortened: as §1
# Gal3S(b1-4)Glc = target: Gal3S(b1-4)Glc
# Procedure, shortened: as §1
# Gal3S4S(b1-4)GlcNAc = target: Gal3S4S(b1-4)GlcNAc
# Procedure, shortened: as §1
# GalNAc6S(b1-4)GlcNAc = target: GalNAc6S(b1-4)GlcNAc
# Procedure, shortened: as §1
binder,measurement,setting,value
B1,glycan array binding signal (z-score),[1],-1
same,glycan array binding signal (z-score),[2],0.809
same,glycan array binding signal (z-score),[3],1.43
same,glycan array binding signal (z-score),[4],0.828
same,glycan array binding signal (z-score),[5],-0.25
same,glycan array binding signal (z-score),[6],-0.279
same,glycan array binding signal (z-score),[7],0.279
same,glycan array binding signal (z-score),Fuc(a1-2)[Gal(a1-3)]Gal,0.139
same,glycan array binding signal (z-score),[8],1.43
same,glycan array binding signal (z-score),[9],-0.223
same,glycan array binding signal (z-score),[10],-0.166
same,glycan array binding signal (z-score),[11],-0.304
same,glycan array binding signal (z-score),Fuc(a1-3)GlcNAc,-0.753
same,glycan array binding signal (z-score),[12],-0.205
same,glycan array binding signal (z-score),[13],0.08
same,glycan array binding signal (z-score),[14],0.949
same,glycan array binding signal (z-score),Gal(a1-3)Gal(b1-4)Glc,-0.124
same,glycan array binding signal (z-score),[15],2.05
same,glycan array binding signal (z-score),Gal(b1-3)GlcNAc(b1-2)Man,-0.555
same,glycan array binding signal (z-score),[16],10.3
same,glycan array binding signal (z-score),Gal(b1-4)Glc,-0.065
same,glycan array binding signal (z-score),[17],5.38
same,glycan array binding signal (z-score),[18],2.49
same,glycan array binding signal (z-score),Gal3S(b1-4)Glc,-0.196
same,glycan array binding signal (z-score),Gal3S4S(b1-4)GlcNAc,-0.718
same,glycan array binding signal (z-score),GalNAc6S(b1-4)GlcNAc,-0.507
